Our source for the composite z-score, composite Z-score and z-score values is PubChem BioAssay.

Active and inactive are the calls of the source.

For one experiment, the target named is Albumin (Bos taurus) (UniProt P02769). Put plainly: bovine serum albumin binders on microarray, profiling panel, artefact control for SMM control protein annotation, biochemical, small-molecule microarray, Alexa647 label, 635/667 nm fluorescence (AID 1118).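 Further: score merges 667 nm emission intensity and signal-to-noise per printed compound spot.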 The following applies: BSA-A647 binding, fluorescence 635 nm, higher = more signal.
Experiment [1] is described as follows: small-molecule microarray binders of probe aXIP, primary screen, biochemical, NeuroSMM set, 635/667 nm fluorescence (AID 1119).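 Further: probe is the protein aXip251-270 applied at 1 µg/mL to compound-printed slides; binding of probe to printed compounds measured as 667 nm fluorescence plus signal to noise.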 The note with it: higher = more signal, called active from +8 up or from −8 down.
A short description of experiment [2]: small-molecule binders of probe aNOTCH3, primary screen, biochemical, small-molecule microarray, 635/667 nm fluorescence (AID 1120).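 Further: probe is a biotin-tagged antibody raised against NOTCH3 rather than NOTCH3 protein; score merges spot fluorescence near 667 nm with spot signal to noise.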 The note with it: higher = more signal.
Experiment [3] is described as follows: small-molecule binders of probe aNOTCH2, primary screen, biochemical, small-molecule microarray, 635/667 nm fluorescence (AID 1121).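 Further: score merges feature fluorescence read at 667 nm with its signal to noise.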 The note with it: higher = more signal.
Experiment [4] concerns the target Carbonic anhydrase 2 (Homo sapiens) (UniProt P00918). Put plainly: CAII small-molecule binders, profiling panel, biochemical, small-molecule microarray, Alexa647-labelled CAII (AID 1122). The following applies: CAII-A647 binding fluorescence, higher = more signal.
Experiment [5] in a line: COS7 lysate on small-molecule microarray, probe aHis, 635 nm (AID 1123).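 Further: z-score combines 667nm fluorescence intensity with signal-to-noise per printed compound spot.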 The following applies: COS7 cell lysate, fluorescence, higher = more signal.
Experiment [6] is described as follows: compound binding in COS7 lysate, probe aLAP1, primary screen, cell lysate, small-molecule microarray (AID 1124).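 Further: lysate comes from COS7 cells expressing LAP1 and is applied at 0.3 µg/mL; score merges spot fluorescence near 667 nm with signal-to-noise over triplicate slides.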 The note with it: probe aLAP1, fluorescence, higher = more signal.
The next experiment deals with Sam68 (KHDRBS1). The experiment is described as follows: Sam68 small-molecule binders, primary screen, biochemical, small-molecule microarray, 635 nm fluorescence (AID 1125).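 Further: score merges 667 nm channel intensity with signal to noise over triplicate slides.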 The following applies: small-molecule microarray binding, higher = more signal.
The subject of experiment [7] is Chordin-like protein 2 (CHRDL2). The experiment is described as follows: CHRDL2 small-molecule binders, primary screen, biochemical, small-molecule microarray, 635 nm fluorescence (AID 1126).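 Further: printed compound slides probed with Chrdl2 protein at 4 µg/mL for 1 h at 4 C; score merges 667 nm emission intensity with signal to noise over three replicate slides.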 The note with it: small-molecule microarray binding, fluorescence 635 nm; higher = more signal.
Experiment [8] addresses Concanavalin-A (Canavalia ensiformis) (UniProt P02866). Put plainly: ConA small-molecule binders, primary screen, artefact control for SMM control protein annotation, biochemical, small-molecule microarray, Alexa647 label, 635 nm (AID 1127).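 Further: z combines 667 nm emission intensity with signal-to-noise across three replicate slides.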 The following applies: ConA-A647 binding fluorescence, higher = more signal.
Experiment [9] can be described thus: anti-His antibody binders, primary screen, artefact control for SMM control protein annotation, biochemical, small-molecule microarray, 635 nm fluorescence (AID 1128).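 Further: score merges feature fluorescence with signal-to-noise for each printed compound spot.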 The following applies: anti-His Alexa647 antibody binding, higher = more signal.
The subject of experiment [10] is Human papillomavirus type 1a E7 protein (residues 1-88). Put plainly: HPV1a E7 small-molecule binders, primary screen, biochemical, small-molecule microarray, residues 1-88, 635 nm (AID 1129). The note with it: small-molecule microarray binding, fluorescence 635 nm; higher = more signal.
The target in experiment [11] is Focal adhesion kinase 1 (Homo sapiens) (UniProt Q05397). The experiment is described as follows: small-molecule microarray binders of FAK, primary screen, biochemical, 635/667 nm fluorescence, BSA, DTT (AID 1130).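 Further: composite of spot emission at 667 nm and signal to noise over triplicate slides.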 The following applies: PTK2 binding, 635 nm fluorescence, higher = more signal.
In experiment [12] the test system is Fibrinogen (Alexa647-labelled). The experiment is described as follows: fibrinogen binders on compound microarrays, profiling panel, artefact control for SMM control-protein annotation, biochemical, small-molecule microarray, 635/667 nm fluorescence (AID 1131).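 Further: z-score merges 667 nm fluorescence with per-spot signal-to-noise over triplicate slides.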 The note with it: fibrinogen-A647 binding fluorescence, higher = more signal.
The target in experiment [13] is Follistatin (Homo sapiens) (UniProt P19883). The experiment is described as follows: follistatin binders on small-molecule microarrays, primary screen, biochemical, small-molecule microarray, 635/667 nm fluorescence (AID 1132). The note with it: FST binding, 635 nm fluorescence, higher = more signal.
For experiment [14], the target named is Fibroblast growth factor 2 (Homo sapiens) (UniProt P09038). The experiment is described as follows: FGF2 binders on small-molecule microarrays, primary screen, biochemical, small-molecule microarray, 635/667 nm fluorescence (AID 1133). The note with it: small-molecule microarray binding, FGF2, fluorescence 635/667; higher = more signal.
A short description of experiment [15]: mitochondrial membrane potential change in A549 cells, profiling panel, cell-based, JC-1 fluorescence, basal, 24 h, 100 nL (AID 1138).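 Further: A549 lung adenocarcinoma cells under basal conditions with no added stimulus; test concentration not given here.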 The note with it: higher = more signal.
Another experiment deals with Lefty1. Put plainly: Lefty1 binders on small-molecule microarrays, primary screen, biochemical, small-molecule microarray, 635/667 nm fluorescence (AID 1139). The note with it: small-molecule microarray binding, fluorescence 635/667; higher = more signal.
The test system of experiment [16] is wheat germ agglutinin (Triticum aestivum), Alexa647-labelled. The experiment is described as follows: wheat germ agglutinin binders on compound microarrays, profiling panel, artefact control for SMM control-protein annotation, biochemical, small-molecule microarray, 635/667 nm fluorescence (AID 1140).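 Further: score merges 667 nm feature emission with signal to noise over triplicate slides.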 The note with it: WGA-A647 binding, 635 nm fluorescence, higher = more signal.

Experiment [17] has as its target Luciferin 4-monooxygenase (Photinus pyralis) (UniProt P08659). The experiment is described as follows: firefly luciferase enzyme inhibitors, primary screen, biochemical, luminescence, purified enzyme, 2006 set (AID 1141).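 Further: cell-free assay with purified firefly luciferase at 100 ng per well in PBS; test concentration not given here.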 The note with it: SteadyGlo luminescence, 30 min, higher = more signal, called active from +8 up or from −8 down.

Chain of Fibroblast growth factor 2 (Homo sapiens) (P09038 whole entry, looked up): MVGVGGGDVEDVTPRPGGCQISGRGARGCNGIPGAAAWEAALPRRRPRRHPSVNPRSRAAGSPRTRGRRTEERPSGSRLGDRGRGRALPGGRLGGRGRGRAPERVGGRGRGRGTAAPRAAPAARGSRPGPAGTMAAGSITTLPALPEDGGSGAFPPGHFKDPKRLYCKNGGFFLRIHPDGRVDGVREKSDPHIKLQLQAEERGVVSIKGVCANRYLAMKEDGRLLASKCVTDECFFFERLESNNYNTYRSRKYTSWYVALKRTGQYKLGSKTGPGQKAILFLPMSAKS
Chain of Luciferin 4-monooxygenase (Photinus pyralis) (P08659 whole entry, looked up): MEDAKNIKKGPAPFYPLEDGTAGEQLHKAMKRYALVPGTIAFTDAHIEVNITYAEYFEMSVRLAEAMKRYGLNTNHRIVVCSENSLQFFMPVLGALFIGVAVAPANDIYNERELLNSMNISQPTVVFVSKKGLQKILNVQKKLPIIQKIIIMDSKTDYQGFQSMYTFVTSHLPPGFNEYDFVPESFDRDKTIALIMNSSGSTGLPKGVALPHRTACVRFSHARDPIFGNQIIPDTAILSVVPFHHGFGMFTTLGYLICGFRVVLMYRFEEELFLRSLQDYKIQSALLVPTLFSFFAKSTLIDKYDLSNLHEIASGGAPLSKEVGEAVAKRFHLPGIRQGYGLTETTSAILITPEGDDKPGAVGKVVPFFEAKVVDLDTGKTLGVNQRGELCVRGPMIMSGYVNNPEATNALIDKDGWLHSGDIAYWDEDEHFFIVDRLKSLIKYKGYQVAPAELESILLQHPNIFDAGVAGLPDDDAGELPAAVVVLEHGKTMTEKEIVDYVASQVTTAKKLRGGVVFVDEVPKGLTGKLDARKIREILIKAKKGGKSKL
Chain of Focal adhesion kinase 1 (Homo sapiens) (Q05397 whole entry, looked up): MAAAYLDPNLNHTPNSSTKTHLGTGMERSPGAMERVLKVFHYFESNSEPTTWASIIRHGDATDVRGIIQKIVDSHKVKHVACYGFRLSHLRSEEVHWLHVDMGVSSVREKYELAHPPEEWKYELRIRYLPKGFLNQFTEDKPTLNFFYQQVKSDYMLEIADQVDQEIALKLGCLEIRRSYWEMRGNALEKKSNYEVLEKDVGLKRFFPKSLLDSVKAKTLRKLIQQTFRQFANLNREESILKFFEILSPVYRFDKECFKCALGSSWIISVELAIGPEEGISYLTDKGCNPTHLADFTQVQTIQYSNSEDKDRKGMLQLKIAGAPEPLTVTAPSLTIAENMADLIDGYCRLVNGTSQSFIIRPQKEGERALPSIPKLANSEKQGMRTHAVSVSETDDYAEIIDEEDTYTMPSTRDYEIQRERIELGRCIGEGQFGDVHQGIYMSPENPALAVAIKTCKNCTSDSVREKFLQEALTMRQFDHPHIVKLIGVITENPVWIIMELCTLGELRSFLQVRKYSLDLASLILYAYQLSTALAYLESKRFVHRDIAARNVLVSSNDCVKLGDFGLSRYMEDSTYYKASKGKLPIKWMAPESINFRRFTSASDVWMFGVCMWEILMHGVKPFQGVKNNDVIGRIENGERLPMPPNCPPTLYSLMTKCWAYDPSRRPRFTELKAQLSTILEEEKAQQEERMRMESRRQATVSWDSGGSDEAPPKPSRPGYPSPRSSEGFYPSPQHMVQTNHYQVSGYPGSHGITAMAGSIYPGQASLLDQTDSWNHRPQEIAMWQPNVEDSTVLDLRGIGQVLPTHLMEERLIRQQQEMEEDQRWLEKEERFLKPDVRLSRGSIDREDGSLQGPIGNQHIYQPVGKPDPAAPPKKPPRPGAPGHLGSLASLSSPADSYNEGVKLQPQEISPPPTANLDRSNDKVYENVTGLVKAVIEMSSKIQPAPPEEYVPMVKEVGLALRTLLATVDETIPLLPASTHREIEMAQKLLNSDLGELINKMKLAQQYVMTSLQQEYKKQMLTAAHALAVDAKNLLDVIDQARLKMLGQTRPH
Chain of Concanavalin-A (Canavalia ensiformis) (P02866 whole entry, looked up): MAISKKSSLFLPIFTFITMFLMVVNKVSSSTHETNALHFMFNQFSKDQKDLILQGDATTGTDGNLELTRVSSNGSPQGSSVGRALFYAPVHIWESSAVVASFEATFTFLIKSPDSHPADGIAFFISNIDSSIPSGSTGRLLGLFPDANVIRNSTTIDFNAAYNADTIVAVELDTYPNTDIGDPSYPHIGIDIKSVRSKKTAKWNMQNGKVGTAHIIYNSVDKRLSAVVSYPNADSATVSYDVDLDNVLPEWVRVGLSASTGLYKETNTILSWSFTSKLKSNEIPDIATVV
Chain of Follistatin (Homo sapiens) (P19883 whole entry, looked up): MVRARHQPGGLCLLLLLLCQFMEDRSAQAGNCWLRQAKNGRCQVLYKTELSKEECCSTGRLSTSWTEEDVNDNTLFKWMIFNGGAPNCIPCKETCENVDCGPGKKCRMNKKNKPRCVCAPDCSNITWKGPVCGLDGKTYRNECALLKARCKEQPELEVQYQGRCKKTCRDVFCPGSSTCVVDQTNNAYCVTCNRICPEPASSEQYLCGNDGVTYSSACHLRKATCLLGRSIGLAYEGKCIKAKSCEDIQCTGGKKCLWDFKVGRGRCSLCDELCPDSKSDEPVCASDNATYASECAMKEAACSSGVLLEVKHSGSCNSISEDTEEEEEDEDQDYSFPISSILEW
Chain of Albumin (Bos taurus) (P02769 whole entry, looked up): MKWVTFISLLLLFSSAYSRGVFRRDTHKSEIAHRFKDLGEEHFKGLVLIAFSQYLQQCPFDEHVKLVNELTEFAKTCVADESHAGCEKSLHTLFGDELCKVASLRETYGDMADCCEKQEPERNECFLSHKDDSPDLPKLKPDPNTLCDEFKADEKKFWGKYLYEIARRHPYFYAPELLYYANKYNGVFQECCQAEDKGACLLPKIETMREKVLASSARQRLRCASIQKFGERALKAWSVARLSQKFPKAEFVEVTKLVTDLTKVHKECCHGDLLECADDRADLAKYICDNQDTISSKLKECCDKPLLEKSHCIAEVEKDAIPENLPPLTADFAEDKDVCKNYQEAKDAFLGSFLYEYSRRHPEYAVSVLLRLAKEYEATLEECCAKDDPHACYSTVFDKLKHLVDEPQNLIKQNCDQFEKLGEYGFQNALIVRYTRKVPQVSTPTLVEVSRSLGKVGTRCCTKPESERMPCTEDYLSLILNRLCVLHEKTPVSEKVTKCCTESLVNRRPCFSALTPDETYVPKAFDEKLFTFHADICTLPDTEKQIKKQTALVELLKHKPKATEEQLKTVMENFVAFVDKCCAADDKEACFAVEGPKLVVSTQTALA

As for `CC(C)C[C@@H]1NC(=O)[C@H]2C[C@@H](C(=O)NCCCCCCNC(=O)CS)[C@@H](c3cccc(OCCO)c3)N2C1=O`, the composite z-score was -0.641 with Albumin (Bos taurus); 0.0493 in experiment [2]; -0.132 in [3]; 0.338 in experiment [4]; 1.68 in experiment [5]; 0.995 in experiment [6]. For the same compound, the composite z-score was 1.22 with Sam68 (KHDRBS1); 1.41 in experiment [7]; 1.17 in experiment [8]; 1.19 in experiment [9]; 1.21 in experiment [10]; 0.236 in experiment [11]. Moreover, the composite z-score in experiment [12] was 0.855; in [13] it was 1.43; in experiment [14], 1.64; with Lefty1 it was 1.57; in [16], 0.96. In experiment [1], the composite Z-score was 0.156 (inactive). Also, the z-score in [15] is 1; in experiment [17], -1.05 (inactive).
Take `CCCN1C(=O)[C@]2(COC(c3ccc(OCCCO)cc3)=N2)Cc2ccccc21`: the composite z-score is 0.0531 in the experiment with Albumin (Bos taurus); -0.0026 in [2]; -0.0009 in experiment [3]; 0.64 in experiment [4]; 1.93 in [5]; -0.218 in experiment [6]. The composite z-score was 1.11 in the experiment on Sam68 (KHDRBS1); -0.125 in [7]; 1.13 in [8]; 2.63 in experiment [9]; 1.23 in [10]; 0.473 in [11]. Also, the composite z-score was 0.551 in experiment [12]; 1.35 in [13]; 1.26 in [14]; -0.222 in the experiment on Lefty1; 0.974 in experiment [16]. For the same compound, the composite Z-score in experiment [1] was 0.305 (inactive). Further, the z-score in experiment [15] was 0.306; in experiment [17], -1.66 (inactive).
In the case of `COCCOC(=O)N1C(=O)[C@@]2(c3cc(C#CCCO)ccc31)[C@H](c1ccccc1OCCO)N1[C@H](c3ccccc3)[C@H](c3ccccc3)OC(=O)[C@H]1[C@@H]2C(=O)N1CCN(c2ncccn2)CC1`, the composite z-score in the experiment with Albumin (Bos taurus) was 0.602; in [2], 0.413; in [3], 0.123; in [4], 0.539; in experiment [5] it was 2.02; in experiment [6], 0.505. For the same compound, the composite z-score was 1.12 in the experiment on Sam68 (KHDRBS1); 0.52 in experiment [7]; 1.15 in [8]; 1.64 in experiment [9]; 1.21 in [10]; 0.714 in [11]. The composite z-score in experiment [12] was determined as 0.807; in experiment [13], 1.32; in experiment [14] it was 0.819; in the experiment with Lefty1, 1.38; in [16] it was 0.789. Also, the composite Z-score in experiment [1] is 0.341 (inactive). Besides, the z-score in [15] was -0.835; in experiment [17] it was -0.198 (inactive).
As to `COc1cc(C(O)C2C=CC3C(=O)N(c4ccccc4)C(=O)C3N2Nc2ccc(C#N)cc2)cc(OC)c1OC` (stereo not given), the composite z-score was determined as 1.01 with Albumin (Bos taurus); 0.178 in experiment [2]; 0.135 in [3]; 0.883 in experiment [4]; 3.23 in [5]; 1.26 in experiment [6]. Moreover, the composite z-score in the experiment with Sam68 (KHDRBS1) is 1.32; in [7], -1.05; in [8], 1.21; in [9], 2.58; in experiment [10], 1.31; in experiment [11] it was 1.04. Also, the composite z-score is 1.11 in [12]; 1.02 in [13]; 0.0977 in [14]; -0.0667 in the experiment with Lefty1; 1.51 in experiment [16]. In experiment [1], the composite Z-score is 0.0402 (inactive). Moreover, the z-score in experiment [15] was 0.142; in experiment [17], 0.282 (inactive).
For the compound `COc1ccc(C#Cc2ccc3c(c2)[C@]2(C(=O)N3)[C@H](c3ccc(O)cc3)N3[C@H](c4ccccc4)[C@H](c4ccccc4)OC(=O)[C@H]3[C@@H]2C(=O)NC[C@H](O)c2ccccc2)cc1`, the composite z-score with Albumin (Bos taurus) was 0.363; in [2], 0.0319; in experiment [3] it was -0.189; in experiment [4], 0.295; in experiment [5] it was 2.78; in [6] it was 0.0766. Also, the composite z-score with Sam68 (KHDRBS1) stood at 0.81; in [7] it was 0.0813; in [8] it was 1.17; in [9], 1.35; in [10] it was 1.21; in experiment [11], 0.32. Besides, the composite z-score worked out at 0.556 in experiment [12]; 1.03 in experiment [13]; 0.487 in experiment [14]; 0.751 with Lefty1; 1.01 in [16]. Besides, the composite Z-score in [1] was -0.118 (inactive). The z-score in experiment [15] is -1.26; in experiment [17] it was -0.835 (inactive).
